Pf growth 48h = Primary qHTS for delayed death inhibitors of the malarial parasite plastid, 48 hour incubation. P. falciparum luciferase growth in erythrocytes, 48 h. Potency, µM (series often up to 28.7 µM), actives largely listed as inhibitors. actives 5.9% (n = 310,000). AID 504832, 2011
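Read-out is firefly luciferase luminescence from an integrated reporter in P. falciparum, so falling signal marks reduced parasite growth. Infected erythrocytes were at 2% hematocrit and 0.1% parasitemia (final) in Albumax-supplemented RPMI 1640.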
Pf growth 96h = Primary qHTS for delayed death inhibitors of the malarial parasite plastid, 96 hour incubation. P. falciparum luciferase reporter growth, 96 h. AID 504834, 2011. actives 6.9% (n = 320,000). Potency, µM (doses to about 28.7 µM), hits mostly inhibitors
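P. falciparum expressing integrated firefly luciferase, in erythrocytes at 2% hematocrit, 0.05% parasitemia, incubated with compounds 96 h at 37 C, 5% CO2. Growth inhibition read as loss of luminescence; two-generation exposure targets delayed-death apicoplast inhibitors.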
HCV inhibitor = qHTS Assay for Inhibitors of Hepatitis C Virus (HCV). Huh7.5.1 HCVcc-Cre infection, luciferase reporter, 44 h. Potency, µM (highest dose often 41.8 µM), actives largely listed as inhibitors. actives 3.4% (n = 340,000)
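1,000 cells/well; 4 h culture; + compound; + HCVcc-Cre (~0.5 moi); 44 h; luciferase substrate, RT 15 min; read 15 sec.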
HCMV inh = qHTS Assay for inhibitors of the human cytomegalovirus (HCMV); HFF cells, HCMV-luciferase reporter, 72 h; active compounds read low; actives 4.5% (n = 410,000); activity change, negative = inhibition, % at 57.5 µM; in the data active = activity change below about -60%; inconclusive = no clear call, values can overlap the other calls; inactive = above about -39%
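Cell-based, HFFs, 1000 cells/well, 16 h 37C; cpds in DMSO + HCMV-luc, MOI 1 PFU/cell; 72 h 37C; OneGlo luminescence after 5 min RT; norm. to buffer vs Salinomycin 10uM.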
Large screens that a line does not name were inactive. An excerpt weighted towards active compounds, which were near 13% of everything screened. Unless noted, calls come from the whole dose curve; as a rule, active = well fitted inhibition curve with a large enough effect; inconclusive = small, poorly fitted or top-dose-only effect, or another doubt; inactive = no such curve, though single readings can be large or run the other way.

C[C@H]1[C@@H](c2ccccc2)Oc2ccc(Cl)cc2S(=O)(=O)N1Cc1ccc(Cl)cc1	none (no result: Pf growth 48h, Pf growth 96h, HCV inhibitor)
O=C(N/N=C\c1cn(-c2ccccc2)nc1-c1ccccc1)c1ccc2c(c1)OCO2	Pf growth 48h inconclusive, Pf growth 96h 12µM, HCV inhibitor 13µM
CCCOC(=O)c1ccc(Nc2cc(C)nc3ncnn23)cc1	Pf growth 48h 8.3µM
Cn1c(=O)c2c(-c3ccc(Cl)cc3)ccnc2n(C)c1=O	none (no result: Pf growth 48h, Pf growth 96h, HCV inhibitor)
O=C(c1ccccc1)c1cn(CC(=O)N2CCOCC2)c2ccccc12	none
CCOC(=O)c1cc(S(=O)(=O)N2CCN(c3ccc(F)cc3)CC2)[nH]n1	none (no result: Pf growth 48h, Pf growth 96h, HCV inhibitor)
Cc1cccc(OCC(=O)Nc2ccccc2C(=O)OCc2cc(=O)n3nc(C4CC4)sc3n2)c1	none (no result: Pf growth 48h, Pf growth 96h, HCV inhibitor)
C/C(=N\NC(=O)CN(c1ccccc1)S(C)(=O)=O)c1ccccc1O	Pf growth 48h 11.7µM, Pf growth 96h inconclusive, HCV inhibitor inconclusive
O=C(CSc1nnc(CNC(=O)C23CC4CC(CC(C4)C2)C3)n1-c1ccc(F)cc1)Nc1ccccc1	Pf growth 48h inconclusive, Pf growth 96h inconclusive, HCV inhibitor inconclusive
Clc1ccc(Nc2nc(N3CCOCC3)nc(N3CCOCC3)n2)cc1Cl	Pf growth 48h inconclusive, Pf growth 96h 13µM
Cc1cc(Nc2ccc3c(c2)OCCO3)n2ncnc2n1	Pf growth 48h inconclusive
CCCCN(CC)CCNC(=O)CN1C(=O)COc2ccc(S(=O)(=O)N3CCOCC3)cc21	none (no result: Pf growth 48h, Pf growth 96h, HCV inhibitor)
COc1ccccc1NC(=O)N1CCN(c2cc(-c3ccccc3)nc3ncnn23)CC1	Pf growth 48h inconclusive, HCV inhibitor 10µM, HCMV inh -95
CCNc1nc(NCc2ccccc2)nc(Oc2ccc(=O)[nH]n2)n1	Pf growth 48h 1.04µM
CN(C)c1ccc(C(CNS(=O)(=O)c2ccc(Br)cc2)N2CCOCC2)cc1 (centres undefined)	none (no result: Pf growth 48h, Pf growth 96h, HCV inhibitor)
CCC1CCCCN1C(=O)COc1ccc(N(C)S(=O)(=O)c2ccc(C)cc2)cc1 (centres undefined)	Pf growth 48h inconclusive, Pf growth 96h inconclusive, HCV inhibitor 10µM
N#CC1=C(SCC(=O)Nc2ccccc2)NC(=O)CC1c1ccc(O)cc1 (centres undefined)	Pf growth 96h 5.9µM (no result: Pf growth 48h)
O=C(N/N=C/c1cn(-c2ccccc2)nc1-c1cc2ccccc2o1)c1c[nH]c2ccccc12	Pf growth 48h 3.3µM, Pf growth 96h inconclusive, HCV inhibitor 11µM
CCOC(=O)C1CCN(S(=O)(=O)c2ccc3c(c2)CC(C)N3C(=O)C2CCC2)CC1 (centres undefined)	Pf growth 96h inconclusive, HCV inhibitor inconclusive
C=CCN1C(=O)c2ccccc2NC1c1cc(Br)cs1 (centres undefined)	Pf growth 48h 10.4µM, Pf growth 96h inconclusive, HCMV inh inconclusive
CCC(C(=O)Nc1cc(Cl)ccc1OC)n1nc(-c2ccccc2)ccc1=O (centres undefined)	none (no result: Pf growth 48h, Pf growth 96h, HCV inhibitor)
COc1ccc(C)cc1NC(=O)N1CCCn2nc(C)cc21	none (no result: Pf growth 48h, Pf growth 96h, HCV inhibitor)
CCOC(=O)c1sc2ccccc2c1S(=O)(=O)N1CCN(c2cccc(C)c2)C(C)C1 (centres undefined)	none (no result: Pf growth 48h, Pf growth 96h, HCV inhibitor)
O=C(C1CC1)N(Cc1nc2ccccc2c(=O)[nH]1)Cc1cccs1	Pf growth 48h 1.9µM
Nc1nc(CCl)nc(Nc2cccc3ccccc23)n1	Pf growth 48h inconclusive, Pf growth 96h 13µM, HCV inhibitor 0.56µM, HCMV inh -98
CCOC(=O)c1cccc(NC(=O)CSc2cc(=O)n(C)c3ccccc23)c1	none (no result: Pf growth 48h, Pf growth 96h, HCV inhibitor)
CCC1(c2ccccc2)NC(=O)N(CC(=O)Nc2cc(S(=O)(=O)N3CCCCCC3)ccc2OC)C1=O (centres undefined)	Pf growth 48h 9.3µM, Pf growth 96h 7.4µM, HCV inhibitor 14µM
CCc1cccc(Nc2cc(C)nc3ncnn23)c1	Pf growth 48h inconclusive, Pf growth 96h inconclusive
Cc1cc(C)cc(OC(C)C(=O)Nc2c(C(=O)c3ccccc3)oc3ccccc23)c1 (centres undefined)	none (no result: Pf growth 48h, Pf growth 96h, HCV inhibitor)
COc1ccc(CNC(=O)c2cc3c(=O)n(Cc4cccs4)ccc3nc2C)cc1	none (no result: Pf growth 48h, Pf growth 96h, HCV inhibitor)
COc1ccccc1OCCn1c(COc2cc(C)ccc2C)nc2ccccc21	none (no result: Pf growth 48h, Pf growth 96h, HCV inhibitor)
Cc1cc(C(=O)Nc2cc(C)n(Cc3ccc(Cl)cc3)n2)no1	Pf growth 48h 0.93µM, Pf growth 96h inconclusive
COC(=O)Nc1nnc(-c2ccncc2)s1	none (no result: Pf growth 96h)
COC(=O)CSC1=C(C#N)C(c2ccc(C(C)C)cc2)CC(=O)N1 (centres undefined)	HCV inhibitor inconclusive, HCMV inh inconclusive (no result: Pf growth 48h)
Cc1ccc2c(Cl)cc(Cl)c(OCC(=O)NC(=O)NCc3ccco3)c2n1	Pf growth 48h 2.3µM, Pf growth 96h inconclusive, HCV inhibitor inconclusive
CC1(C(=O)O)CCC(C(=O)Nc2ccccc2O)C1(C)C (centres undefined)	Pf growth 96h 12µM (no result: Pf growth 48h)
CC(=O)c1c(-c2ccccc2)c2cc(Cl)ccc2[nH]c1=O	Pf growth 96h inconclusive, HCMV inh -63
N#Cc1ccccc1NC(=O)C(=O)NCC(c1cccnc1)N1CCN(c2ccccc2)CC1 (centres undefined)	none (no result: Pf growth 48h, Pf growth 96h, HCV inhibitor)
C/C(=N\OCC(=O)Nc1ccc(OC(F)(F)F)cc1)c1ccc2c(c1)OCCO2	Pf growth 96h inconclusive
COc1ccc(C(=O)NC(=S)N2CCCC2)cc1	Pf growth 96h 13µM
COc1ccc(C2C(C(=O)Nc3ccc(OC)c(OC)c3)c3ccccc3C(=O)N2C)cc1 (centres undefined)	Pf growth 48h inconclusive, Pf growth 96h inconclusive
CCCCCC(=O)NC(=S)Nc1ccc(N2CCCCC2)c(Cl)c1	Pf growth 48h inconclusive, Pf growth 96h inconclusive
O=C(O)CCc1ccc(-c2cccs2)n1NC(=O)c1ccco1	Pf growth 96h 10µM
Cc1ccc(Cn2cc(CCC(=O)NC3CCC(C)CC3)c3ccccc32)cc1 (centres undefined)	none (no result: Pf growth 48h, Pf growth 96h, HCV inhibitor)
OC(CNCCc1ccccc1)COc1ccc(OCC(O)CNCCc2ccccc2)cc1 (centres undefined)	Pf growth 48h 1.65µM, Pf growth 96h 3.7µM, HCV inhibitor inconclusive, HCMV inh -76.9
COc1ccc(C2c3[nH]c4ccccc4c3CCN2CCCn2cccn2)c(C)c1C (centres undefined)	Pf growth 48h inconclusive, Pf growth 96h 12µM, HCV inhibitor inconclusive
Cc1cc(Nc2ccc(Br)c(C)c2)n2nc(-c3ccco3)nc2n1	none (no result: Pf growth 48h, Pf growth 96h, HCV inhibitor)
Cc1ccc(OCc2nnc(NC(=O)c3ccco3)s2)cc1	none (no result: Pf growth 48h)
O=C(Nc1ccc2c(c1)oc1ccccc12)C1CC1	HCV inhibitor 10µM (no result: Pf growth 96h)
COc1ccc(Nc2cc(C)nc(-n3nc(C)cc3C)n2)cc1Cl	HCMV inh -98 (no result: Pf growth 48h, Pf growth 96h, HCV inhibitor)
COCCn1nnnc1C(c1cccs1)N1CCN(c2ccccc2)CC1 (centres undefined)	Pf growth 96h inconclusive
O=C(N/N=C\c1c(O)ccc2ccccc12)c1ccc(O)cc1	Pf growth 48h inconclusive, HCV inhibitor inconclusive, HCMV inh -97.6
CC1=C(C(=O)N(C)C)CC(CC(=O)NC2CCCCC2)C(=O)N1CCCN1CCCC1=O (centres undefined)	none (no result: Pf growth 48h, Pf growth 96h, HCV inhibitor)
O=C(Nc1ccccc1)c1cccc(N2C(=O)C3C4CC(C(Br)C4Br)C3C2=O)c1 (centres undefined)	Pf growth 48h 1.5µM, Pf growth 96h inconclusive
COc1ccc(N2CCN(C(=O)c3ccc(N(C)S(=O)(=O)c4ccc(C)cc4)cc3)CC2)cc1	HCV inhibitor inconclusive, HCMV inh inconclusive
